VP16 counter = inhibits Gal4-VP16 luciferase reporter, ROR gamma counter-screen; 3.5% of 310,000 active; Drosophila S2 Gal4-VP16 UAS-luciferase, luminescence, 20 h; Potency, µM (highest dose often 53.6 µM), most hits filed as inhibitors;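 further: Gal4-VP16 expression switched on by copper sulfate through the metallothionein promoter; nearly all actives have a fitted effect of over 50% in size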
SW480 rerep = induces DNA re-replication in SW480 colon adenocarcinoma cells. SW480 DNA re-replication, Hoechst DNA content imaging, 48 h. 1.8% of 340,000 active. Potency, µM (titrated, usually from 46.1 µM), hits mostly activators. AID 624297; further: nearly all actives have a fitted effect of over 55% in size
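Quantitative HTS format with DMSO vehicle controls; 48 hr drug incubation at 37 C, then 40 min Hoechst staining and scanning imager measurement at 405 nm excitation.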
MCF10A rereplic = induces DNA re-replication in MCF 10a normal breast cells | MCF 10A DNA re-replication, Hoechst nuclear intensity, 48 h | Potency, µM (doses to about 46.1 µM), usual class: activators | 2.9% of 350,000 active; further: nearly all actives have a fitted effect of over 50% in size
RORgamma inh = ROR gamma (mouse) transcription inhibition; 5.4% of 310,000 active; Drosophila S2 Gal4-RORgamma UAS-luciferase reporter, 20 h; Potency, µM (series often up to 53.6 µM), most hits filed as inhibitors; P51450; AID 2551; further: nearly all actives have a fitted effect of over 60% in size
Target sequence (P51450 whole entry, looked up, the tested form may be a part): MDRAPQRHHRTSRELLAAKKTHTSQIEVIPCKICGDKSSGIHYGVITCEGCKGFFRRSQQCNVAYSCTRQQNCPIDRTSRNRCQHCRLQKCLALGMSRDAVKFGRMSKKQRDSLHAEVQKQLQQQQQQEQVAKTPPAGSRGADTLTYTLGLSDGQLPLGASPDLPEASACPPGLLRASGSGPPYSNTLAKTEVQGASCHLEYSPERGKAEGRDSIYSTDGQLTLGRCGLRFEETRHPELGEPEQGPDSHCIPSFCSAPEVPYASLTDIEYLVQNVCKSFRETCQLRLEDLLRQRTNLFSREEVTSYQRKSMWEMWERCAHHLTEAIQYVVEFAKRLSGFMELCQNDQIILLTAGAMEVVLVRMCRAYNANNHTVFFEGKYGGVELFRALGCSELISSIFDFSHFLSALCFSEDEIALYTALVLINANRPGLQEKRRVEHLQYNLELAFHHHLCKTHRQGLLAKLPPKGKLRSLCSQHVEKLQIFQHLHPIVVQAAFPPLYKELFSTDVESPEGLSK
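ROR gamma transcriptional activity was tracked as Gal4-UAS luciferase output in stably transfected Drosophila Schneider cells, with compound added 1 hr before 700 uM copper sulfate induction and a 20 hr ambient-temperature incubation.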
IL-1B inflam inh = blocks inflammasome-driven IL-1 beta release | THP-1 LPS/ATP IL-1B secretion, AlphaLISA, 16 h; hits give low values | activity change, % at 57.5 µM | 4.7% of 360,000 active | AID 743279; in the data active means activity change below about -50%; inconclusive means mostly about -30% to -49%
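Secreted IL-1B measured by AlphaLISA bead assay after 16 h compound exposure of THP-1 cells; compounds (final up to 57.5 uM) added 1 h before LPS (250 ng/mL) and ATP (1.25 mM) stimulation; lower signal means less secretion.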
Hits are given with their value; [ ] = dose if it differs, or a comment. An excerpt weighted towards active compounds, which were near 11% of everything screened. Unless noted, the call rests on the fitted dose curve; in most records, active means well fitted curve in the direction sought with a large enough effect; inconclusive means small, poorly fitted or top-dose-only effect, or another doubt; inactive means no such curve, though single readings can be large; an effect the other way counts as inactive or inconclusive.

For CCc1ccc(C(CNC(=O)c2ccc3c(=O)n(-c4ccccc4F)c(=S)[nH]c3c2)N(C)C)cc1 (centres undefined) the results were VP16 counter inconclusive, SW480 rerep inconclusive, MCF10A rereplic inconclusive, RORgamma inh inconclusive and IL-1B inflam inh -81.6.
`COc1ccc(/C=N/Nc2nc3ccccc3[nH]2)cc1OC` gave VP16 counter inactive, SW480 rerep inactive, MCF10A rereplic inactive, RORgamma inh inactive and IL-1B inflam inh -75.
CN1CCN(S(=O)(=O)c2ccc(NC(=S)NC(=O)C3CCC3)cc2)CC1 was read as VP16 counter inactive, SW480 rerep inactive, MCF10A rereplic inactive, RORgamma inh inactive and IL-1B inflam inh inactive.
For O=C(C1CCC(CNS(=O)(=O)c2cccs2)CC1)N1CCN(c2ccc(F)cc2)CC1 (centres undefined) the results were VP16 counter inactive, SW480 rerep inactive, MCF10A rereplic 16µM, RORgamma inh inconclusive and IL-1B inflam inh inconclusive.
`CC1(C)NC(C(=O)O)Cc2c1[nH]c1ccccc21` (centres undefined) gave VP16 counter inactive, SW480 rerep inactive, MCF10A rereplic inactive, RORgamma inh inactive and IL-1B inflam inh inactive.
`N#Cc1c(-c2ccco2)c2c([nH]c1=S)CCCC2` gave VP16 counter inactive, SW480 rerep inactive, MCF10A rereplic inactive, RORgamma inh inactive and IL-1B inflam inh inactive.
`Cc1ccc(-c2cn(-c3ccccc3)c3[n+]2CCCS3)cc1` gave VP16 counter 11µM, SW480 rerep inactive, MCF10A rereplic inactive, RORgamma inh inactive and IL-1B inflam inh -63.
Cc1ccc(-c2cn3nc(-c4ccccc4)c(-c4ccccc4)nc3n2)cc1 was read as VP16 counter inactive, SW480 rerep 18µM, MCF10A rereplic inconclusive, RORgamma inh inactive and IL-1B inflam inh -74.
For CC(C(=O)NCC1CCCCC1)N1CCN(S(=O)(=O)c2cccs2)CC1 (centres undefined) the results were SW480 rerep inconclusive, MCF10A rereplic inactive and IL-1B inflam inh inactive.
`CC(C)CN(C(=O)c1cc(=O)[nH]c2ccccc12)c1c(N)n(Cc2ccccc2)c(=O)[nH]c1=O` gave SW480 rerep inactive, MCF10A rereplic inactive and IL-1B inflam inh inactive.
Screening CC(=O)N1CCN(C(=O)c2cc(C)nc3ccccc23)CC1 returned VP16 counter inactive, SW480 rerep inactive, MCF10A rereplic inconclusive, RORgamma inh inactive and IL-1B inflam inh inactive.
For COc1cc(NC(=O)C2CCC(CNc3c(N4CCCCC4)c(=O)c3=O)CC2)cc(OC)c1 (centres undefined) the results were VP16 counter inactive, SW480 rerep inactive, MCF10A rereplic inactive, RORgamma inh inactive and IL-1B inflam inh inactive.
For CCn1c(-c2csc(C(C)C)c2)n[nH]c1=S the results were VP16 counter 13µM, SW480 rerep inactive, MCF10A rereplic inactive, RORgamma inh 2.5µM and IL-1B inflam inh inactive.
CC1CCN(C(=O)CCc2ccc(Oc3cc([N+](=O)[O-])cc([N+](=O)[O-])c3)cc2)CC1 was read as VP16 counter inactive, SW480 rerep inactive, MCF10A rereplic inconclusive, RORgamma inh inactive[10 µM] and IL-1B inflam inh -57.
Screening O=c1c2ccccc2nc(-c2ccc(Cl)cc2Cl)n1O returned VP16 counter inconclusive, SW480 rerep inconclusive, MCF10A rereplic inconclusive, RORgamma inh 10µM and IL-1B inflam inh inactive.
Nc1nonc1-n1nnc(C(=O)N/N=C/c2ccco2)c1CSc1ccc(Cl)cc1 was read as IL-1B inflam inh inactive.
COc1ccc(-c2noc(CCC(=O)NC3CCCCCC3)n2)cc1OC was read as IL-1B inflam inh inactive.
`COc1ccccc1N(C)S(=O)(=O)c1ccc(C(=O)Nc2ccc(N3CCOCC3)cc2)cc1` gave VP16 counter inactive, SW480 rerep inactive[1.84 µM], MCF10A rereplic inactive, RORgamma inh inactive and IL-1B inflam inh -68.
`COc1ccc(-c2sc3ccccc3c2/C=C/c2ccc(OC)c(OC)c2)cc1` gave SW480 rerep inactive, MCF10A rereplic inconclusive and IL-1B inflam inh inactive.
For COc1ccccc1C(N)=S the results were VP16 counter inconclusive, SW480 rerep inactive, MCF10A rereplic inactive, RORgamma inh 16µM and IL-1B inflam inh inactive.
For CCOC(=O)[C@]12CCCC=C1N(Cc1cccc3ccccc13)C(=O)[C@H](CC(=O)N1CCCC1)C2 the results were IL-1B inflam inh inactive.

Source: PubChem BioAssay
